Compound activity deposited in PubChem BioAssay by National Center for Advancing Translational Sciences (NCATS).
Pf Dd2 inh: inhibitors of Plasmodium falciparum Dd2 growth | P. falciparum Dd2 growth, SYBR Green, 72 h | Potency, µM (top dose mostly 28.9 µM), for inactives: at the highest dose activity, negative = inhibition, actives largely listed as inhibitors | 120,000 tested, 4.3% active | AID 1347417; active = well fitted inhibition curve with a large enough effect;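 also: plate controls were DMSO vehicle for no effect and reference drug for full effect; nearly all actives have a fitted effect of over 65% in size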
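Infected erythrocytes (Dd2, 0.3% parasitemia, 2.5% hematocrit final) are added to compound in RPMI-1640/Albumax II medium, grown 72 h at 37C in low oxygen, then lysed with saponin/Triton-X containing SYBR Green and read by fluorescence.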
Numbers without * were called inactive; i = inactive; [ ] = dose if it differs, or a comment. This excerpt belongs to a sample that is enriched for hits. Potency is read from the fitted curve at half-maximal effect.

SMILES	Pf Dd2 inh
CCOc1ccc(NC(=O)Cn2cc(C(=O)c3ccc(C)cc3)c(=O)c3cc4c(cc32)OCO4)cc1	-9%
O=C(c1cccs1)N1CC[C@@H]2[C@@H](CCC(=O)N2CCc2cnc[nH]2)C1	-5%
O=C(CCC1CCN(C(=O)c2ccccc2)CC1)Nc1cccnc1	-1%
CCc1ccc(NC(=O)c2cc(S(=O)(=O)N3CCCCC3)c[nH]2)cc1	10%
COc1cccc(CN2CCc3nc(Nc4ccc5c(c4)OCCO5)ncc3C2)c1	-20%
COc1cccc(CNC(=O)N2CCCC(Cn3cnc4cccnc43)C2)c1 (stereo not drawn)	13%
O=C(CCc1ccccc1)N1CCC(N2CC3CC(C2)[C@H]2CCCC(=O)N2C3)CC1 (stereo partly drawn)	10%
COc1ccc2[nH]cc(CCNC(=O)c3cnn(-c4ccc(C)cc4)c3C3CCN(C(=O)OC(C)(C)C)CC3)c2c1	3.2µM*
CNC(=O)CCn1ncc2cc(OCc3ccccc3-c3ccsc3)ccc21	6.3µM*
COCC(=O)NC1CCC12CCN(C(=O)c1cc3ccccc3[nH]1)CC2 (stereo not drawn)	-22%
COc1ccc(CNC(=O)C(C)Sc2nc(-c3ccccc3)cc(C(F)(F)F)n2)cc1 (stereo not drawn)	-18%
Cc1ncc(CO)c(CN2CCC3(Cc4ccccc4CNC3=O)C2)c1O (stereo not drawn)	4%
Cc1cccc(NC(=O)N2CC(=O)Nc3sc4c(c3C2c2ccccc2)CCCC4)c1C (stereo not drawn)	11µM*
CCOC(=O)Cn1c(C2CC(=O)N(c3ccc(C)cc3)C2)nc2ccccc21 (stereo not drawn)	37%
CC(=O)N1CC2(CCN(CC3CC3)CC2)Cc2ccccc21	-14%[44.1 µM]
Cc1cccc(N2CCN(c3nc4ccccc4c4nnc(C)n34)CC2)c1C	0.89µM*
CNc1ccc(C(=O)N2CCC(CCn3cccn3)CC2)cn1	-23%
COCCN1C(=O)c2ccccc2C(C(=O)Nc2ccc(OC)cc2OC)C12CCCC2 (stereo not drawn)	-14%
COc1ccc(NC(=O)c2ccc3c(c2)CCN3S(=O)(=O)c2ccc(C)cc2)cc1Cl	8.9µM*
c1ccc(Cn2nc(Cn3cncn3)nc2C2CCCCn3nnnc32)cc1 (stereo not drawn)	-9%
CCCc1cc(C(=O)N2CCC(=O)N(Cc3ccccc3)C(CC)C2)ccn1 (stereo not drawn)	-15%
O=C(Nc1cccc(F)c1)N1CCc2c(c3ccccc3n2CC2CC2)C1	-8%
COC(=O)[C@@H]1Cc2c([nH]c3ccccc23)[C@H]2C[C@@H](NCCCn3ccnc3)C[C@@H](c3ccc(Cl)c(F)c3)N21	3.2µM*
COC[C@@H]1CN(Cc2c(OC)cccc2OC)C[C@H]1c1ccncc1	4.5µM*
CCOc1cc(-c2c(-c3ccccc3)ncn2CCNC(C)=O)ccc1OC	-24%
SMILES	Pf Dd2 inh
COC(=O)c1cc2sccc2n1Cc1ccccc1	31%
Cc1oc2ccn(Cc3cccc(F)c3)c(=O)c2c1C(=O)NCc1ccccc1	i
CS(=O)(=O)N1CCCC(C(=O)NC2CCN(Cc3ccccc3)CC2)CCNC(=O)CC1 (stereo not drawn)	14%
CC(=O)N1CCN(c2nc3c(s2)CC(C(=O)Nc2cc(F)cc(F)c2)CC3)CC1 (stereo not drawn)	4.5µM*
CN(C)Cc1nnc(C2CC(NC(=O)C3(C#N)CCOCC3)C2)n1C (stereo not drawn)	0%
Cc1cc(C)cc(NC(=O)N2CCCC(Cn3c(C)nc4cccnc43)C2)c1 (stereo not drawn)	-7%
Cc1ccc(NC(=O)/C(C#N)=C/c2ccccc2Cl)cc1C	18%
CCOC(=O)COc1ccc(C2C(C(=O)OC)=C(C)NC3=C2C(=O)c2ccccc23)cc1Cl (stereo not drawn)	-6%
COc1cccc(CNC(=O)c2cc(-c3ccc(Cl)s3)nc3ccccc23)c1	-2%
COc1ccc(-c2ccc(C(=O)N3Cc4[nH]cnc4CC3C(=O)O)o2)cc1 (stereo not drawn)	6%
CCn1ncc(N2CCCC(CC(=O)N3CCN(c4ccccc4)CC3)C2)cc1=O (stereo not drawn)	-15%
Cn1cccc1CN1CCC2(CN[S+](=O)([O-])c3cccnc3O2)C1 (stereo not drawn)	5%
Cc1nnnn1CCC(=O)NCC1CCN(c2cnn(C)c(=O)c2)C1 (stereo not drawn)	22%
Fc1cccc(-n2cc(CN3CCCC4(CCOC4)C3)cn2)c1 (stereo not drawn)	-14%
COc1ccc(N2CCN(C(=O)CSc3n[nH]c(-c4ccccc4)n3)CC2)cc1	6%
CC(C)c1noc(C2CCCN(Cc3cccnc3)CCC(=O)NCC2)n1 (stereo not drawn)	0%
CCOC(=O)c1ccc(N2C(=O)c3n[nH]c(-c4ccco4)c3C2c2ccc(O)c(OCC)c2)cc1 (stereo not drawn)	i
COCCc1nn2c(=O)cc(COC(=O)c3cccs3)nc2s1	45%[5.79 µM]
Cc1cc(C)c(Cn2c(C3CC(=O)N(c4ccc(F)cc4)C3)nc3ccccc32)c(C)c1 (stereo not drawn)	i
CCc1ccc(CN(Cc2cn[nH]c2-c2ccc(OC)cc2)C(=O)Nc2cc(Cl)ccc2OC)cc1	13µM*
